According to PubChem BioAssay (NCI):
About 79,000 compounds went through this panel and 15% of them were active in at least one assay; those are over-represented in the sample as a whole. A number with no mark means an inactive call. The source made the active and inactive calls. Rule as the data show it: active = growth inhibition above about 70%; inactive = the rest.

What was measured:
[1] = NCI Yeast Anticancer Drug Screen. Data for the rad50 strain (AID 155);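 also: 0% = growth of vehicle-only cultures of the same strain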; conditions: S. cerevisiae rad50 strain growth inhibition; at 50.0 µM; hits give high values
Method in brief: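 Cells are treated with compound, grown, and their growth is then scored against vehicle-only cultures of the same repair-deficient yeast strain.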

[2] = NCI Yeast Anticancer Drug Screen. Data for the mec2-1 strain (AID 157); conditions: S. cerevisiae mec2-1 strain, at 50.0 µM, hits give high values
Method in brief: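 Compounds were applied to mec2-1 yeast cells. Their growth was then compared with that of vehicle-treated cultures to give growth inhibition.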

[3] = NCI Yeast Anticancer Drug Screen. Data for the sgs1 mgt1 strain (AID 161);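 also: 0% = growth of cultures given vehicle only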; conditions: S. cerevisiae sgs1 mgt1 strain, at 50.0 µM, hits give high values
Method in brief: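 Yeast cells carrying a defined DNA-repair defect were exposed to test compounds. Growth inhibition was measured relative to vehicle-treated controls.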

[4] = NCI Yeast Anticancer Drug Screen. Data for the cln2 rad14 strain (AID 165);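 also: 0% = growth equal to vehicle treated cultures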; conditions: S. cerevisiae cln2 rad14 strain, at 50.0 µM, hits give high values
Method in brief: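 Strain: cln2 rad14 yeast, altered in cell cycle control and DNA damage repair. Read-out: growth inhibition vs vehicle.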

[5] = NCI Yeast Anticancer Drug Screen. Data for the bub3 strain (AID 167); conditions: S. cerevisiae bub3 mutant strain, at 50.0 µM, hits give high values
Method in brief: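 Part of a panel of yeast mutants defective in DNA damage repair or cell cycle regulation. Each strain is grown with compound, and inhibition is calculated relative to solvent-treated cultures.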

[6] = NCI Yeast Anticancer Drug Screen. Data for the mlh1 rad18 strain (AID 175); conditions: S. cerevisiae mlh1 rad18 strain growth inhibition; at 50.0 µM; hits give high values
Method in brief: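 A repair-deficient yeast strain is exposed to test compound, and growth is scored relative to vehicle-treated controls.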

SMILES	growth inhibition [1]	growth inhibition [2]	growth inhibition [3]	growth inhibition [4]	growth inhibition [5]	growth inhibition [6] [%]
Cn1c(O)c(C=N)c(=O)[nH]c1=O	-4%	3.35%	-1.65%	-15.7%	-8%	
CCCCC[As](=O)(O)O	12.2%	-6.4%	1.2%	-5.6%	4.3%	
CCCC[S][Sn]([CH2]CCC)([CH2]CCC)[S]CCCC	95.8% (active)	92.3% (active)	94.7% (active)	89.2% (active)	93.2% (active)	
C=C[C](=C)[Pb]([CH2]C)([CH2]C)[CH2]C	-7.3%	4.75%	-10.5%	13.7%	-10.6%	
O=P(N1CCCCCC1)(N1CC1)N1CC1	-2.15%	11%	-11.4%	3.95%	-3.25%	6.35
CCOP(=O)(OCC)C(O)c1ccc(Cl)cc1 (stereo not drawn)	-5.1%	-13.8%	-0.6%	-9.35%	22.3%	
O=[N+]([O-])c1cccc(N=Nc2ccc(N(CCCl)CCCl)cc2)c1	-23.4%	0.6%	-2.55%	-27.2%	4.65%	
O=C1NCN(c2ccccc2)C12CCN(CCCS(=O)(=O)c1ccccc1)CC2	-22.4%	-13.6%	-9.55%	-22.6%	3.5%	
CCC1([N+](=O)[O-])COP(=O)(NCc2ccncc2)OC1 (stereo not drawn)	8.4%	-8.4%	-5.95%	10.6%	-5.6%	
N.N.N.N.O=N[O-].O=N[O-].[Cl-].[Co+3]	4.25%	16.1%	2.55%	36.1%	7.25%	
CN(C)C(=O)Oc1ccc(C2CCCN2C)cn1 (stereo not drawn)	3.95%	5.45%	3.75%	-13.1%	-6%	
CN(C)C1C(=O)C(C(=O)NP(=O)(NCCCO)N(CCCl)CCCl)=C(O)C2(O)C(=O)C3=C(O)c4c(O)cccc4C(C)(O)C3CC12 (stereo not drawn)	27.6%	20.1%	21.9%	15.3%	25.6%	
CC[C@@H](C)C(=O)O[C@H]1[C@H](O)[C@H]2[C@@H](CN3C[C@@H](C)CC[C@H]3[C@@]2(C)O)[C@@H]2C[C@]34O[C@@]5(O)[C@@H](OC(=O)[C@](C)(O)[C@@H](C)O)CC[C@@]3(C)[C@@H]5[C@@H](OC(C)=O)[C@@H](OC(C)=O)[C@H]4[C@@]21O	8.75%	6.25%	-23.6%	12.6%	4.9%	
CCOS(=O)(=O)c1ccc(C)cc1	13.8%	8.25%	3.35%	-0.95%	8.45%	
COc1cc2c(c(OC)c1OC)CC1c3c(cc4c(c3-2)OCO4)CCN1C (stereo not drawn)	-5.85%	-31.5%	-18.1%	13.7%	2.1%	
O=P1(N(CCCl)CCCl)NCCCO1 (stereo not drawn)	-8.1%	-32.2%	-6.1%	4.8%	-15.2%	-7.05
Oc1ccc(Cl)c(Cl)c1	-3.45%	-32.5%	-72.8%	-3.1%	-51.5%	-13.8
CC1(C)OCC(CO)(Nc2nc(N3CC3)nc(N3CC3)n2)CO1	-12.6%	2.9%	3.3%	-38%	5.6%	-2.8
CCOC(=O)N[N+]12CCN(CC1)CC2	0.45%	-2.65%	1.95%	-12.9%	-1.2%	-11.1
CCCCC1(CCO)C(=O)NC(=O)NC1=O	-12.1%	-2.65%	-5.7%	-19.1%	28.4%	-20.6
COc1cc2c(cc1O)-c1c(OC)c(O)cc3c1C(C2)N(C)CC3 (stereo not drawn)	-20.6%	-22.4%	-22.6%	-16.4%	-24.4%	-46.9
CCOP(C)(=O)C(N)Cc1ccc(OC)c(OC)c1 (stereo not drawn)	-39.6%	-59.5%	-40.1%	-16.4%	1.1%	-34.5
